Assay: qHTS profiling of the MIPE4 collection as inhibitors of Plasmodium falciparum (3D7) proliferation (AID 743344);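 also: scaled between DMSO vehicle wells and 0.29 µM artemisinin as full inhibition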
Details: P. falciparum 3D7 in erythrocytes, SYBR Green DNA fluorescence, 72 h; at 28.5 µM unless noted
Summary of the method: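 Parasite DNA was quantified by SYBR Green I fluorescence (ex 485, em 535 nm) after overnight lysis in saponin/Triton buffer at room temperature. Cultures at 0.3% parasitemia and 2.5% hematocrit were first exposed to compound for 72 h at 37 C; signals were normalised to artemisinin (0.29 uM) and vehicle wells.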
With `CC(C)c1nn(-c2c(Cl)cccc2Cl)c2nc(Cc3ccc(OCCO)cc3)[nH]c(=O)c12` the parasite growth, % of DMSO control was 20.8%.
With `CC(O)C1C(=O)N2C(C(=O)O)=C(SC3CNC(C(=O)N(C)C)C3)C(C)C12` (stereo not given) the parasite growth, % of DMSO control was 87.4%.
For `Nc1ccn([C@@H]2O[C@H](CO)[C@H](O)C2(F)F)c(=O)n1`, the parasite growth, % of DMSO control was 19.5%.
`CC(C)Nc1cc(C(F)(F)F)cc2nc(NC(=O)c3cccnc3)nn12` gave a parasite growth, % of DMSO control of 78.6%.
`C=CC(=O)Nc1cccc(Oc2nc(Nc3ccc(N4CCN(C)CC4)cc3)ncc2Cl)c1` showed a parasite growth, % of DMSO control of 8.39%.
For `O=C(CCCCCCNC(=O)c1cnc(N(c2ccccc2)c2ccccc2)nc1)NO`, the parasite growth, % of DMSO control was 5.31%.
For `Cc1nc(Nc2n[nH]c3c2CN(C(=O)N[C@H](CN(C)C)c2ccccc2)C3(C)C)c2sccc2n1`, the parasite growth, % of DMSO control was 4.72%.
`CC(C)(C)NC(=O)[C@H]1CN(Cc2cccnc2)CCN1C[C@@H](O)C[C@@H](Cc1ccccc1)C(=O)N[C@H]1c2ccccc2C[C@H]1O` showed a parasite growth, % of DMSO control of 19.6%.
`Cc1cc(Nc2nc(N[C@@H](C)c3ccc(F)cc3)c(C#N)cc2F)n[nH]1` showed a parasite growth, % of DMSO control of 7.05%.
Work on `CN1CCN(Cc2ccc(NC(=O)Nc3ccc(Oc4cc(NC(=O)C5CC5)ncn4)cc3)cc2C(F)(F)F)CC1` yielded a parasite growth, % of DMSO control of 6%.
For `Cn1c(CNc2ccc(C(=N)N)cc2)nc2cc(C(=O)N(CCC(=O)O)c3ccccn3)ccc21`, the parasite growth, % of DMSO control was 98.6% [at 9.64 µM].
In the case of `O=C(CCCCCCC(=O)Nc1ccc([C@H]2O[C@@H](CSc3nc(-c4ccccc4)c(-c4ccccc4)o3)C[C@@H](c3ccc(CO)cc3)O2)cc1)NO`, the parasite growth, % of DMSO control is reported as 5.18%.
`COc1ccc(F)c(F)c1C(=O)c1cnc(NC2CCN(S(C)(=O)=O)CC2)nc1N` gave a parasite growth, % of DMSO control of 27.7%.
`CNC(=O)c1ccc(-c2cnc3ncc(Cc4ccc5ncccc5c4)n3n2)cc1F` gave a parasite growth, % of DMSO control of 19.3%.
In the case of `COc1ccc(-n2nc(C(N)=O)c3c2C(=O)N(c2ccc(N4CCCCC4=O)cc2)CC3)cc1`, the parasite growth, % of DMSO control is reported as 53.4%.
Molecule `CNC(=O)CN1CCC(Oc2cc3c(Nc4cccc(Cl)c4F)ncnc3cc2OC)CC1` has a parasite growth, % of DMSO control of 11.2%.
For `CC(C)c1cnn2c(NCc3ccccc3)cc(N[C@@H](CO)[C@H](O)CO)nc12`, the parasite growth, % of DMSO control was 21.9%.
`O=C(Nc1cn[nH]c1-c1nc2ccc(CN3CCOCC3)cc2[nH]1)NC1CC1` gave a parasite growth, % of DMSO control of 5.31%.
For `O=C(Nc1nc2cccc(-c3ccc(CN4CCS(=O)(=O)CC4)cc3)n2n1)C1CC1`, the parasite growth, % of DMSO control was 64.7%.
`CN(C)c1nc(Cc2ccc(NC(=O)c3ccc4ccccc4c3)cc2)nc(Cl)c1CC(=O)O` gave a parasite growth, % of DMSO control of 59.8%.
For `OCc1ccc(-c2ccc(-c3ccc(CO)s3)o2)s1`, the parasite growth, % of DMSO control was 78.4%.
For `COC(=O)C1=C(C)NC(C)=C(C(=O)OCCN2CCN(C(c3ccccc3)c3ccccc3)CC2)C1c1cccc([N+](=O)[O-])c1` (stereo not given), the parasite growth, % of DMSO control was 19.8%.
Molecule `CNC(=O)c1ccc(N2C(=S)N(c3cnc(C#N)c(C(F)(F)F)c3)C(=O)C23CCC3)cc1F` has a parasite growth, % of DMSO control of 41%.
With `CCc1cc2c(cc1N1CCC(N3CCOCC3)CC1)C(C)(C)c1[nH]c3cc(C#N)ccc3c1C2=O` the parasite growth, % of DMSO control was 12.5%.
`CC(C)c1cc(C(=O)N2Cc3ccc(CN4CCN(C)CC4)cc3C2)c(O)cc1O` gave a parasite growth, % of DMSO control of 5.55%.
Molecule `CC(C)c1cc(-c2n[nH]c(=O)n2-c2ccc3c(ccn3C)c2)c(O)cc1O` has a parasite growth, % of DMSO control of 5.55%.
In the case of `Cc1cc(CN2CCN(c3c(Br)cnc4nc(-c5ccc(N6CCN(C)CC6)cc5)[nH]c34)CC2)no1`, the parasite growth, % of DMSO control is reported as 15.7%.
In the case of `Cc1ccc(CN2CCNCC2)cc1NC(=O)CNc1ccc(F)c(F)c1`, the parasite growth, % of DMSO control is reported as 55.3%.
`Nc1cccc(-c2cc3c(Oc4cccc(O)c4)ncnc3[nH]2)c1` gave a parasite growth, % of DMSO control of 33.1%.
Molecule `Cc1cc(Nc2cc(CN3CCOCC3)c3nc(C)c(Cc4ccc(Cl)cc4F)n3n2)n[nH]1` has a parasite growth, % of DMSO control of 6.44%.
Work on `Cc1c(C)n(Cc2ccc(-c3ccccc3C(=O)O)cc2)c2ccc(C(=O)N[C@@H](C)c3ccc([N+](=O)[O-])cc3)cc12` yielded a parasite growth, % of DMSO control of 25.4%.
Molecule `CC(C)c1noc(N2CCC(COc3ccc(-c4ccc(S(C)(=O)=O)cc4)nc3)CC2)n1` has a parasite growth, % of DMSO control of 22.7%.
In the case of `Nc1ncnc2c1c(-c1cccc(OCc3ccccc3)c1)cn2C1CC(CN2CCCC2)C1` (stereo not given), the parasite growth, % of DMSO control is reported as 5.35%.
Work on `O=C(Nc1ncc(-c2cc(C(F)F)nn2-c2c(Cl)cccc2Cl)s1)C1CC1` yielded a parasite growth, % of DMSO control of 10.3%.
For `O=C(Cc1ccc(-c2ccc(OCCN3CCOCC3)cc2)cn1)NCc1ccccc1`, the parasite growth, % of DMSO control was 20.6%.

Source: PubChem BioAssay (NCATS)
